# Assay outcomes (PubChem BioAssay)
# BL2 CD40 inh: inhibitors of CD40-induced NF-kB signaling, primary screen, BL2 cells, luciferase reporter, single point | inhibition, % at 10 µM | 83,000 compounds, 0.94% hits | AID 1053188, 2014 | CD40L-induced, 4 h;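 active = mean inhibition of at least 50% with a set share of replicates also reaching that level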
# A number is an active result; – = inactive; ! = repeats disagree; [ ] = remark or other dose. This is one part of a sample in which hits are shown more often than they occur.
SMILES,BL2 CD40 inh
O=C(Nc1ccc(F)cc1)N1C[C@H]2[C@@H](c3ccccc31)[C@H](CO)N2C(=O)c1cccnc1,–
COc1ccc2c3c([nH]c2c1)[C@@H](CO)N(C(=O)c1cccc(F)c1)CC31CCN(C(=O)c2ccccc2)CC1,–
COc1ccc2c3c(n(C)c2c1)[C@@H](CO)N(C(=O)c1ccc(F)cc1)CC31CN(C(=O)Nc2ccc(F)cc2)C1,–
COc1cccc(CN2[C@@H](CO)[C@@H](c3ccccc3)C23CN(C(=O)C2CCCC2)C3)c1,–
C[C@H]1CN(C)C(=O)c2cc(N(C)C)ccc2O[C@@H]1CN(C)S(C)(=O)=O,–
c1cc(-c2cnn3cc(-c4ccc(OCCN5CCCCC5)cc4)cnc23)ccn1,87.3[25 µM]
FC(F)(F)c1cnc(-c2cnc3c(-c4ccc(Cl)cc4)cnn3c2)c(Cl)c1,–
C[C@H](CO)N1C[C@H](C)[C@@H](CN(C)Cc2ccc(Oc3ccccc3)cc2)OCc2ccccc2-c2ccccc2C1=O,69.3[25 µM]
CN1c2ccc(-c3cccc(F)c3)cc2[C@@H]2[C@@H](CCN2C(=O)Cc2ccccc2)[C@@H]1CO,–
COc1cccc(S(=O)(=O)N(C)C[C@H]2OCc3ccccc3-c3c(n(C)c4ccccc34)C(=O)N([C@H](C)CO)C[C@@H]2C)c1,57[25 µM]
C[C@@H]1CN([C@H](C)CO)C(=O)c2c(c3ccccc3n2C)-c2ccccc2CO[C@@H]1CN(C)S(=O)(=O)c1ccc([N+](=O)[O-])cc1,–
C1=C(CN2CCOCC2)COc2c1cccc2OCC1CNCCO1 (stereo not drawn),–
C[C@@H]1CN([C@@H](C)CO)C(=O)c2ccccc2-c2ccccc2CO[C@@H]1CN(C)Cc1ccccc1C(F)(F)F,53.3[25 µM]
C[C@H](CO)N1C[C@H](C)[C@@H](CN(C)Cc2ccccc2)OCc2ccccc2-c2ccccc2C1=O,–
COc1ccc(C(=O)ON=C2CCN(C)CC2)cc1,–
COCC(=O)N1C[C@@H](C)[C@H](OC)CN(C)C(=O)c2ccc(NC(=O)Nc3cccc(F)c3)cc2OC[C@@H]1C,–
CC(C)Cc1ccc(CN2CCCC(NC(=O)CCN3CCCCC3=O)C2)cc1 (stereo not drawn),–
COCC(=O)N1CC2(CN(Cc3ccccc3)C2)c2c(n(C)c3cc(OC)ccc23)[C@@H]1CO,–
C[C@@H]1CN(C)C(=O)Cc2cc(N(C)C)ccc2O[C@@H]1CN(C)C(=O)OC(C)(C)C,–
CCCNC(=O)N1[C@H](CO)[C@@H](c2ccc(C3=CCCCC3)cc2)[C@@H]1C#N,–
C[C@H]1CN([C@@H](C)CO)C(=O)CCCn2cc(nn2)CO[C@@H]1CN(C)CC1CCCCC1,–
COc1cccc(S(=O)(=O)N(C)C[C@@H]2OCc3ccccc3-c3c(n(C)c4ccccc34)C(=O)N([C@H](C)CO)C[C@@H]2C)c1,62[25 µM]
CCCC(=O)Nc1cc(-c2nn(C)c(=O)c3ccccc23)ccc1N1CCCCC1,–
N#C[C@@H]1[C@H](c2ccc(C#CC3CCCC3)cc2)[C@@H](CO)N1C(=O)c1cccc(F)c1,66
C/C=C/c1ccc([C@@H]2[C@H](CO)N[C@H]2CN(C(=O)c2ccccc2F)C(C)C)cc1,–
SMILES,BL2 CD40 inh
CCOC(=O)c1nc(C)[nH]c1C(=O)OCC,–
N#C[C@H]1[C@@H](c2ccc(C#Cc3ccccc3F)cc2)[C@@H](CO)N1C(=O)C1CCCCC1,–
Cc1nc2c(=O)n(C)c(=O)n(C)c2nc1Cl,105
C[C@@H]1CCCCO[C@H](CN(C)C(=O)CCC(F)(F)F)[C@H](C)CN([C@H](C)CO)C(=O)c2cc(NC(=O)C3CCCCC3)ccc2O1,–
O=S(=O)(c1cccc(Cl)c1)N1[C@@H]2CNC[C@H]1C2c1ccc(-c2cccnc2)cc1 (stereo partly drawn),–
O=C1C[C@H](c2ccccc2)C(=O)N[C@H](c2ccccc2)C/C=C\C[C@H](c2ccccc2)N1,–
CCCNC(=O)N1[C@@H](C#N)[C@@H](c2ccc(C3=CCCCC3)cc2)[C@@H]1CO,–
C[C@H]1CN([C@@H](C)CO)C(=O)c2c(c3ccccc3n2C)-c2ccccc2CO[C@@H]1CN(C)C(=O)Nc1ccccc1,–
O=C(Nc1cc(F)ccc1F)N1[C@@H]2CNC[C@H]1C2c1ccc(-c2ccc(F)cc2)cc1 (stereo partly drawn),–
O=C(NCc1ccc2c(c1)OCO2)c1cccc(N2CCCC2=O)c1,–
Cc1ccc(-n2ccnc(SCC(=O)NC3CCCC3)c2=O)cc1Cl,–
Cc1cccc(-c2ccc([C@@H]3[C@@H](CO)N4CCCCN(S(=O)(=O)c5ccccc5F)C[C@@H]34)cc2)c1,–
CCOC(=O)c1ccc(NS(C)(=O)=O)cc1,–
COc1cccc(Nc2nc(-c3ccc4c(c3)OCCO4)cs2)c1,–
CC(C)Sc1nc2c(c(=O)n(C)c(=O)n2C)n1C,–
COc1cccc(S(=O)(=O)N(C)C[C@@H]2OCc3ccccc3-c3c(n(C)c4ccccc34)C(=O)N([C@H](C)CO)C[C@H]2C)c1,64[25 µM]
O=C(O)c1ccc2c3c(cccc13)C(=O)N(c1cccc3ccccc13)C2=O,–
COc1cccc(CC(=O)n2nc(N)c3cc4ccc(OC)cc4nc32)c1,–
O=C(C[C@H]1C=C[C@H](NC(=O)Nc2cccc(F)c2)[C@H](CO)O1)NCC1CCCCC1,–
O=C(Nc1cc(F)ccc1F)N1C[C@H]2[C@@H](c3ccccc31)[C@@H](CO)N2Cc1cccnc1,–
O=C(C[C@H]1C=C[C@H](NC(=O)Nc2ccc3c(c2)OCO3)[C@@H](CO)O1)NCCCN1CCOCC1,–
CC(=O)c1ccc(N2CCN(C(=O)Cc3cccs3)CC2)cc1,–
C[C@@H]1CN([C@H](C)CO)C(=O)c2c(c3ccccc3n2C)-c2ccccc2CO[C@H]1CN(C)C(=O)CCN(C)C,–
O=C(Nc1ccccc1)c1cccc(N2CCCC2=O)c1,–
CC(C)[C@H]1CC=CC[C@@H](C)Oc2ccccc2C(=O)N(C)[C@H](C(C)C)C(=O)N1 (mixture of isomers),–
SMILES,BL2 CD40 inh
CCC(=O)Nc1ccc2c(c1)OC[C@@H](C)N(Cc1ccccc1)C[C@H](C)[C@H](OC)CN(C)C2=O,–
COc1ccccc1C(=O)Nc1nc(-c2ccc3c(c2)OCCO3)cs1,50
COc1ccc2c3c([nH]c2c1)[C@@H](CO)N(C(=O)CN(C)C)CC31CCN(Cc2cncnc2)CC1,–
N#C[C@@H]1[C@H](c2ccc(C#CC3CCCC3)cc2)[C@H](CO)N1C(=O)c1cccc(F)c1,–
C[C@H](CO)N1C[C@H](C)[C@H](CN(C)Cc2ccccc2C(F)(F)F)OCc2ccccc2-c2ccccc2C1=O,–
COc1ccc2cc3c(N)nn(C(=O)c4cccc(F)c4)c3nc2c1,–
CC(C)NC(=O)N1[C@H](C#N)[C@@H](c2ccc(C#CC3CCCCC3)cc2)[C@H]1CO,–
COCC(=O)N1C[C@@H]2[C@H](c3ccccc31)[C@@H](CO)N2C(=O)C1CCCCC1,–
O=[N+]([O-])c1ccc(Sc2ccccn2)nc1,–
COc1ccc(/C=C2/CCC(CN3CCOCC3)C2=O)cc1 (stereo not drawn),74
N#C[C@H]1[C@H](c2ccccc2-c2ccccc2F)[C@@H](CO)N1C(=O)Cc1ccccc1,–
Cc1ccc(S(=O)(=O)N2[C@@H]3CNC[C@H]2C3c2ccc(/C=C/c3ccccc3)cc2)cc1 (stereo partly drawn),–
COCC(=O)N1CC[C@H]2[C@H](CO)Nc3ccc(C#Cc4ccc(F)cc4)cc3[C@H]21,–
C[C@H]1CN([C@@H](C)CO)C(=O)c2c(c3ccccc3n2C)-c2ccccc2CO[C@@H]1CN(C)S(=O)(=O)c1cccc(F)c1,–
C[C@@H]1CN([C@@H](C)CO)C(=O)c2ccccc2-c2ccccc2CO[C@@H]1CN(C)Cc1ccc(C(F)(F)F)cc1,–
